PubChem BioAssay (Tox21)
Records with an inconclusive call do not appear. The source made the active and inactive calls. Unless noted, calls follow the shape of the full dose curve.

Tests used:
[1] = Nuclear factor erythroid 2-related factor 2/antioxidant responsive element (Nrf2/ARE) small molecule agonists: qHTS cell viability counter screen in human keratinocytes (AID 1919968; active = well fitted curve in the direction sought with a large enough effect in the repeat runs; an effect the other way counts as inactive or inconclusive; also: nearly all actives have a fitted effect of over 55% in size)
Method in brief: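 After a 5 h attachment period, ARE-reporter keratinocytes were dosed with compounds in DMSO and then cultured 23 h at 37 C. Cell viability came from CellTiter-Fluor signal read after a further 1 h.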

[2] = molecular target: Gonadotropin-releasing hormone receptor (Homo sapiens) (UniProt P30968); experiment: Human gonadotropin-releasing hormone receptor (GnRHR) small molecule agonists, calcium flux assay in GnRHR-HEK293 cells (AID 1920063); also: nearly all actives have a fitted effect of over 35% in size
Sequence of Gonadotropin-releasing hormone receptor (Homo sapiens) (P30968 whole entry, looked up): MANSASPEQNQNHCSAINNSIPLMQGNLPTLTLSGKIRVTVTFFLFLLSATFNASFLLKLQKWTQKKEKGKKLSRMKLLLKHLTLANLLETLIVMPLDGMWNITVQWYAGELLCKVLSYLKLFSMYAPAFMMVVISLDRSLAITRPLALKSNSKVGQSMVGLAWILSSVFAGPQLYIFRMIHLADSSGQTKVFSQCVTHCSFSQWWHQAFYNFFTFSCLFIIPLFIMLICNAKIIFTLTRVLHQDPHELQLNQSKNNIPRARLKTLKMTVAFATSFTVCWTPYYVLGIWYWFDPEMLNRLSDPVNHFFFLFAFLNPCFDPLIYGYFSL
Method in brief: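 We seeded human GnRHR-expressing HEK293 cells for 18 hours, loaded them with calcium dye for an hour at 37 C, added test compounds, and recorded fluorescence intensity kinetically for three minutes.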

[3] = G protein-coupled receptor (GPCR) small molecule agonists, calcium flux assay: HEK293 wild type cell line counter screen (AID 1920065)
Method in brief: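 Calcium-sensitive dye, loaded 1 h at 37 C into cells cultured 18 h, reports compound-evoked calcium release as fluorescence (Ex/Em 480/540), measured over 3 min. Agonist mode; 15-point titrations, triplicate.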

[4] = p53 small molecule agonists, cell-based qHTS assay with human liver microsomes (AID 1963577)
Method in brief: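 Compounds act here after metabolic activation: human liver microsomes and NADPH, both at 0.5 mg/mL final, were co-added to p53RE-bla cells. Incubation ran 16 h at 37 C, followed by LiveBLAzer detection.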

[5] = p53 small molecule agonists, cell-based qHTS assay with rat liver microsomes (AID 1963578)
Method in brief: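 Read-out is beta-lactamase reporter fluorescence (LiveBLAzer, 2 h, room temperature, dark) in p53RE-bla cells treated 16 h at 37 C with compound, rat liver microsomes and NADPH, both 0.5 mg/mL final.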

[6] = p53 small molecule agonists, cell-based qHTS assay with human liver microsomes: qHTS cell viability counter screen (AID 1963579); also: nearly all actives have a fitted effect of over 45% in size
Method in brief: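 Cells carrying the p53 response-element beta-lactamase reporter are treated for 16 h at 37 C with test compounds in the presence of human liver microsomes and NADPH (both 0.5 mg/mL final); ATP-based CellTiter-Glo luminescence then reports viability.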

[7] = p53 small molecule agonists, cell-based qHTS assay with rat liver microsomes: qHTS cell viability counter screen (AID 1963580); also: nearly all actives have a fitted effect of over 45% in size
Method in brief: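 HCT-116 p53RE-bla, 4,000 cells/well, 5 h pre-incubation; cpd + rat liver microsomes 0.5 mg/mL + NADPH 0.5 mg/mL (final); 16 h, 37 C; CellTiter-Glo, 30 min RT; luminescence.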

[8] = p53 small molecule agonists, cell-based qHTS assay: qHTS cell viability counter screen (AID 1963581); also: nearly all actives have a fitted effect of over 45% in size
Method in brief: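 Following 5 h attachment, HCT-116 p53RE-bla cells took up compound for 16 h at 37 C; the reporter was read with B/G FRET substrate (2 h RT), and viability then via CellTiter-Glo ATP luminescence.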

[9] = p53 small molecule agonists, cell-based qHTS assay (AID 1963582; active = well fitted activation curve with a large enough effect in the signal ratio in the repeat runs, not every such curve was filed as active; the % refers to the signal ratio)
Method in brief: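 In this cell-based concentration-response screen, a p53 response element drives beta-lactamase; cells received DMSO-borne compounds after 5 h culture and were incubated a further 16 h before FRET substrate development.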

[10] = molecular target: 5-hydroxytryptamine receptor 2A (Homo sapiens) (UniProt P28223); experiment: 5-hydroxytryptamine receptor 2A (HTR2A) small molecule antagonists, cell-based qHTS assay (AID 1963586); also: nearly all actives have a fitted effect of over 45% in size
Sequence of 5-hydroxytryptamine receptor 2A (Homo sapiens) (P28223 whole entry, looked up): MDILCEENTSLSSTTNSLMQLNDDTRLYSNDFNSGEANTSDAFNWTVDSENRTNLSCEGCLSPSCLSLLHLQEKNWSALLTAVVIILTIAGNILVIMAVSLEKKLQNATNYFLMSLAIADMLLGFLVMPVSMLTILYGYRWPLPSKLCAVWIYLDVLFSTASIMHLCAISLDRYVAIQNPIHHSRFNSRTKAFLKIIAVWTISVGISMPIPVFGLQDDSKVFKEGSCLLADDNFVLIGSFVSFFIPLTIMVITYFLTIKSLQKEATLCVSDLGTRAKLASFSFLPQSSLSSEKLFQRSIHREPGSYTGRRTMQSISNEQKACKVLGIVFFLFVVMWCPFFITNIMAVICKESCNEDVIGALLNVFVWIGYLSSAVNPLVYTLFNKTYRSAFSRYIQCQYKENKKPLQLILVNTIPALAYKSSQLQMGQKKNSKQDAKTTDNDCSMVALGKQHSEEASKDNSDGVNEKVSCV
Method in brief: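 Antagonist-mode intracellular calcium assay: DOI (4 nM) added after 5 min compound pre-incubation at room temperature to dye-loaded HTR2A-CHO cells. Fluorescence followed for 3 min, sampled every second.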

[11] = molecular target: 5-hydroxytryptamine receptor 2A (Homo sapiens) (UniProt P28223); experiment: 5-hydroxytryptamine receptor 2A (HTR2A) small molecule agonists, cell-based qHTS assay (AID 1963587); also: nearly all actives have a fitted effect of over 30% in size
Method in brief: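 Kinetic calcium-flux fluorescence (2 min, 1 sec intervals) after compound addition in agonist mode. HTR2A-CHO cells were cultured 18 h, then dye-loaded 1 h at 37 C.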

[12] = molecular target: Muscarinic acetylcholine receptor M1 (Homo sapiens) (UniProt P11229); experiment: Cholinergic receptor muscarinic 1 (CHRM1) small molecule antagonists, cell-based qHTS assay (AID 1963588); also: nearly all actives have a fitted effect of over 40% in size
Sequence of Muscarinic acetylcholine receptor M1 (Homo sapiens) (P11229 whole entry, looked up): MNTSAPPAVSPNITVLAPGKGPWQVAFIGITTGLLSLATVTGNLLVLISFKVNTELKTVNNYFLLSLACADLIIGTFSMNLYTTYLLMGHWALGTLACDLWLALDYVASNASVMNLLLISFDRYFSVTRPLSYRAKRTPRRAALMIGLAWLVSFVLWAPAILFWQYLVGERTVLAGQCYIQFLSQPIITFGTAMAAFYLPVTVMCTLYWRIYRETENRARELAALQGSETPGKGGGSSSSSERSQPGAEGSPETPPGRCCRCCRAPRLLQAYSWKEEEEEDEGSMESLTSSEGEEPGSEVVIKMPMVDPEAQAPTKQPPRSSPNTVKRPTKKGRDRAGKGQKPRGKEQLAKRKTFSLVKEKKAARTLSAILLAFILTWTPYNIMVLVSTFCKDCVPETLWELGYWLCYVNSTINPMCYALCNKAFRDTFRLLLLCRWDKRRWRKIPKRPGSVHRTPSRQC
Method in brief: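 CHRM1-CHO calcium-flux assay, antagonist mode. Cells were seeded 18 h, dye-loaded 1 h at 37 C and given compound for 5 min at RT, then acetylcholine was added at 50nM. FDSS fluorescence was read 3 min; 15 concentrations, three runs.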

[13] = molecular target: Muscarinic acetylcholine receptor M1 (Homo sapiens) (UniProt P11229); experiment: Cholinergic receptor muscarinic 1 (CHRM1) small molecule agonists, cell-based qHTS assay (AID 1963589); also: nearly all actives have a fitted effect of over 35% in size
Method in brief: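 Measures agonist-induced intracellular calcium rise. Stable human CHRM1 CHO line, 1 h dye load at 37 C, compounds from DMSO, kinetic fluorescence read.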

[14] = molecular target: Beta-2 adrenergic receptor (Homo sapiens) (UniProt P07550); experiment: Adrenergic beta2 receptor (ADRB2) small molecule antagonists, cell-based qHTS assay (AID 1963592); also: series mostly up to about 92 µM; nearly all actives have a fitted effect of over 50% in size
Sequence of Beta-2 adrenergic receptor (Homo sapiens) (P07550 whole entry, looked up): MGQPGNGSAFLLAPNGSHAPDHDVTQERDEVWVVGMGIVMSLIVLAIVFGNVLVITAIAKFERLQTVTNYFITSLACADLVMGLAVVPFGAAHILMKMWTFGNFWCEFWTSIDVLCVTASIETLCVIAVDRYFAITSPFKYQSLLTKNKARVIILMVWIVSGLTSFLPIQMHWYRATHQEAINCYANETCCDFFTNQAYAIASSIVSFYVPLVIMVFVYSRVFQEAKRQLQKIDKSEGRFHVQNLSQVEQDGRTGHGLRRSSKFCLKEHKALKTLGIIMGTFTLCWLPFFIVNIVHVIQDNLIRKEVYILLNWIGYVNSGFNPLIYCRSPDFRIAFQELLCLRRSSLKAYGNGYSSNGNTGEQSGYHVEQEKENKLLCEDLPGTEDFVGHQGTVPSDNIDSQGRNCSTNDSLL
Method in brief: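 Cells (CHO, stable ADRB2 overexpression) incubated 18-20hr at 37C; compounds added from DMSO; agonist mix (1nM isoproterenol, 100uM IBMX, 25uM Ro-20-1724) added; 0.5hr RT; d2-cAMP and anti-cAMP-cryptate added; 1hr RT; 665/615 nm read.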

[15] = molecular target: Beta-2 adrenergic receptor (Homo sapiens) (UniProt P07550); experiment: Adrenergic beta2 receptor (ADRB2) small molecule agonists, cell-based qHTS assay (AID 1963593);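 also: CHO cells stably overexpressing human ADRB2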
Method in brief: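 CHO cells stably over-expressing ADRB2 were plated overnight at 37C, then dosed with compounds plus a stimulation mix containing 100uM IBMX and 25uM Ro-20-1724 for 0.5hr at room temperature. cAMP was measured by HTRF competition, 1hr.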

[16] = molecular target: D(2) dopamine receptor (Homo sapiens) (UniProt P14416); experiment: Dopamine D2 receptor (DRD2) small molecule agonists, cell-based qHTS assay (AID 1963594); also: nearly all actives have a fitted effect of over 35% in size
Sequence of D(2) dopamine receptor (Homo sapiens) (P14416 whole entry, looked up): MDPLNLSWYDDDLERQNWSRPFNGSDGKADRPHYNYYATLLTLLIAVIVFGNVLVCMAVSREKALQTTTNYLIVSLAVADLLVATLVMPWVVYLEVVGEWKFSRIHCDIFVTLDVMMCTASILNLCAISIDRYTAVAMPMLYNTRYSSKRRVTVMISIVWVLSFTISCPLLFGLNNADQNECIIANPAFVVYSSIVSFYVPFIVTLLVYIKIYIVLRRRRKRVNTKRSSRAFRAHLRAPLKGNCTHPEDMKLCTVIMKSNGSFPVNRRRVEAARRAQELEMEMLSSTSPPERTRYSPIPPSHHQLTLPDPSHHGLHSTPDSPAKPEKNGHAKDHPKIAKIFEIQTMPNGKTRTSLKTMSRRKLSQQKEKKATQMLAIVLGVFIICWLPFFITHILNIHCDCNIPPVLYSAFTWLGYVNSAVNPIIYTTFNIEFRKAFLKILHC
Method in brief: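 cAMP accumulation in DRD2-HEK293 cells measured by HTRF after 1 h detection; compounds added 10 min before NKH477 (200nM […]) forskolin-analogue stimulation, 30 min at room temperature, with Ro20-1724 present at 0.1 mM final.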

[17] = molecular target: D(2) dopamine receptor (Homo sapiens) (UniProt P14416); experiment: Dopamine D2 receptor (DRD2) small molecule antagonists, cell-based qHTS assay (AID 1963595; active = well fitted inhibition curve with a large enough effect in the signal ratio in the repeat runs, with a control signal flat; the % refers to the signal ratio)
Method in brief: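 Readout: HTRF cAMP, cAMP-d2 competing with cellular cAMP for anti-cAMP cryptate, read after 1 h. Cells: DRD2-HEK293. Conditions: 0.1 mM Ro20-1724, 12 nM quinpirole, 200 nM NKH477, 30 min RT.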

[18] = cAMP Responsive Elements (CRE) small molecule agonists, cell-based qHTS assay (AID 1963590)
Method in brief: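 A CRE-responsive beta-lactamase reporter in HEK 293T cells was used. Treatment ran 3 h at 37 C; detection used LiveBLAzer B/G FRET substrate for 2 h at room temperature.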

[19] = cAMP Responsive Elements (CRE) small molecule antagonists, cell-based qHTS assay (AID 1963591; active = well fitted inhibition curve with a large enough effect in the signal ratio in the repeat runs, not every such curve was filed as active; the % refers to the signal ratio)
Method in brief: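 HEK293T cells carrying a CRE-driven beta-lactamase reporter receive compound and NKH477 (0.25 uM final) for 3 h. Fluorescence from LiveBLAzer B/G FRET substrate is read after 2 h at room temperature.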

[20] = molecular target: KiSS-1 receptor (Homo sapiens) (UniProt Q969F8); experiment: Human kisspeptin (KISS1R) small molecule agonists, calcium flux assay in KISS1R-HEK293 cells (AID 1920064; active = well fitted curve in the direction sought with a large enough effect in the repeat runs; an effect the other way counts as inactive or inconclusive)
Sequence of KiSS-1 receptor (Homo sapiens) (Q969F8 whole entry, looked up): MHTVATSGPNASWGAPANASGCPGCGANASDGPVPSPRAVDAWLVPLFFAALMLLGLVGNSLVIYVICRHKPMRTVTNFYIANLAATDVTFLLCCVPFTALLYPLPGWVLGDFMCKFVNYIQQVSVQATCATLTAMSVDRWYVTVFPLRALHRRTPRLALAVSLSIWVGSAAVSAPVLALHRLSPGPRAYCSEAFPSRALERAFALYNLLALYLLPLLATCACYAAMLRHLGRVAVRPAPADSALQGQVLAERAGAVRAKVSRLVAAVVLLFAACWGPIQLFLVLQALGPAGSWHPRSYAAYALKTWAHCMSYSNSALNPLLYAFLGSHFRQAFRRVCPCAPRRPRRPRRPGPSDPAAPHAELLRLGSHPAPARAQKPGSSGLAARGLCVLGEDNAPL
Method in brief: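 Kinetic calcium assay, 1 s sampling over 3 min at Ex/Em 480/540, in HEK293 cells engineered with human KISS1R; compounds delivered in DMSO after 1 h dye loading.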

Measured: Potency

C=C(C)C(=O)OCCOCCOCCOCCOC(=O)C(=C)C
inactive: [1] | [2] | [3] | [4] | [5] | [6] | [7] | [8] | [9] | [10] | [11] | [12] | [13] | [14] | [15] | [16] | [17]

CCC(Cl)CCC(Cl)C(Cl)CC(Cl)C(Cl)C(Cl)CCl (stereo not given)
inactive: [1] | [2] | [3] | [4] | [5] | [6] | [8] | [9] | [10] | [11] | [12] | [13] | [18] | [19] | [14] | [16] | [17]

Cc1cccc(OCCOc2cccc(C)c2)c1
inactive: [1] | [2] | [4] | [5] | [6] | [7] | [8] | [9] | [10] | [11] | [12] | [13] | [18] | [14] | [16] | [17]

CC(=O)Nc1ccccc1O
inactive: [1] | [2] | [3] | [4] | [5] | [6] | [7] | [8] | [9] | [10] | [11] | [12] | [19] | [14] | [15] | [16] | [17]

Oc1ccc(Cc2ccccc2)cc1
inactive: [1] | [2] | [20] | [4] | [5] | [7] | [8] | [9] | [10] | [12] | [13] | [15] | [16] | [17]

CCO[C@H](Cc1ccc(OCCc2ccc(OS(C)(=O)=O)cc2)cc1)C(=O)O
inactive: [1] | [2] | [20] | [6] | [7] | [8] | [11] | [12] | [13] | [18] | [19] | [14] | [16]

CC1(C)C(=O)N(Br)C(=O)N1Br
inactive: [1] | [2] | [20] | [5] | [6] | [7] | [9] | [10] | [11] | [12] | [13] | [18] | [19] | [14] | [15] | [16] | [17]

O=C(O)c1cc(Br)c(O)c(Br)c1
inactive: [1] | [2] | [20] | [8] | [10] | [11] | [13] | [18] | [14] | [15] | [16] | [17]

Cc1nn(C)c(Oc2ccccc2)c1/C=N/OCc1ccc(C(=O)OC(C)(C)C)cc1
inactive: [1] | [2] | [20] | [5] | [7] | [8] | [10] | [11] | [12] | [13] | [14] | [15]
